According to PubChem BioAssay AID504582 (Broad Institute, 2011):
Hit rate of the full screen: of about 340,000 compounds, about 2,300 (0.68%) were called active. The entries come from a sample that favours actives as a whole. Unmarked numbers belong to inactive results. Rule as the data show it: active = growth rescue above about 28% (passing the limit was not always enough); inconclusive = no clear call, values can overlap the other calls.

test: rescue of yeast from PfHsp40 toxicity, primary screen, S. cerevisiae, ATP luminescence (AID 504582);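 also: yeast W303a lacking pdr1 and pdr3 grown in galactose medium; growth measured after three days at 30 °C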; details: S. cerevisiae expressing PfHsp40, growth rescue, at 12.5 µM, stronger effect = higher value

| SMILES | growth rescue |
| --- | --- |
| COc1ccc(C(=O)COC(=O)COc2ccc(C)c(C)c2)cc1 | 0.0365% |
| O=C1/C(=C/c2coc3ccc(O)cc3c2=O)SC(=S)N1c1ccccc1 | -0.334% |
| CC(=O)C(C)n1cnc2scc(-c3ccc(C)cc3)c2c1=O (centres undefined) | 0.285% |
| O=C(NN=Cc1ccccc1O)NN=Cc1ccccc1O | -0.914% |
| CCc1ccc(OCC(=O)OCC(=O)c2c(N)n(C)c(=O)n(C)c2=O)cc1 | 1.51% |
| CCN(CC)S(=O)(=O)c1ccc(CNC(=O)CN2C(=O)NC3(CCc4ccccc43)C2=O)cc1 (centres undefined) | 0.805% |
| COc1ccc(N2CCN(C(=O)CCNC(=O)c3ccc(Br)cc3)CC2)cc1 | 156% (active) |
| Cc1ccoc1C(=O)Nc1cccc(Oc2ccccc2)c1 | 372% (active) |
| CCN(CC)C(=O)COc1coc(CN2CCN(Cc3ccccc3)CC2)cc1=O | -0.869% |
| Cc1cccc(N2C(=O)c3ccc(C(=O)Nc4cccc(C(=O)O)c4)cc3C2=O)c1 | -0.247% |
| COc1ccc(N2CCN(C(=O)CNC(=O)c3ccc(Br)o3)CC2)cc1 | 0.176% |
| CCOC(=O)C(C)n1cnc2scc(-c3ccc(C)c(C)c3)c2c1=O (centres undefined) | 4.82% |
| COC(=O)c1sc(N)c(C(=O)OC)c1COC(=O)CNS(=O)(=O)c1ccc(C)cc1 | 0.164% |
| O=C(Nc1sc2c(c1C(=O)O)CCC2)c1ccccc1F | 0.175% |
| Cc1cc(S(=O)(=O)NC2CCCC2)ccc1-n1cnnn1 | 0.47% |
| S=C(Nc1ccc(Br)cc1)NC1CCN(Cc2ccccc2)CC1 | 1.33% |
| COCCCNC(=S)N1CCCC(c2nc3cc(C)c(C)cc3[nH]2)C1 (centres undefined) | -0.694% |
| CC(=O)c1cccc(-c2ccc(CN3C(CC(C)C)C(=O)N(Cc4cn(CC5CCCCC5)nn4)CCS3(=O)=O)cc2)c1 (centres undefined) | 0.3% |
| O=C(CN(c1ccc2c(c1)OCCO2)S(=O)(=O)c1ccccc1)Nc1ccc2c(c1)OCO2 | 0.974% |
| CNC(=S)N1CCC(NC(=O)C(Cc2ccc(F)cc2)NC(C)=O)CC1 (centres undefined) | -1.81% |
| COc1ccc2[nH]c3c(C)c4cc[n+](C)cc4c(C)c3c2c1 | 122% (active) |
| Cc1csc(NC(=S)Nc2cccc(Cl)c2)n1 | 118% (active) |
| O=C1c2ccccc2C2=Nc3ccccc3SC(c3ccccc3F)C12 (centres undefined) | 152% (active) |
| Cc1cccc(-c2nc(Nc3ccc(O)cc3)c3ccccc3n2)c1 | 101% (active) |

| SMILES | growth rescue |
| --- | --- |
| O=S(=O)(NC1CC2CCC1C2)c1ccc(Cl)cc1 (centres undefined) | 74.5% (active) |
| Oc1ccc2ccccc2c1N=Nc1nccs1 | 118% (active) |
| COc1ccc(CCNC(=O)COC(=O)c2cnc(Cl)c(Cl)c2)cc1 | -2.56% |
| CC1(C)CN(c2ccc(-c3ccnc4ncnn34)cc2)C1=O | -1.84% |
| Cc1ccc(OCC(O)CN2CCN(CC(O)COc3ccc(C)cc3Cl)CC2)c(Cl)c1 (centres undefined) | 65.8% (active) |
| COc1cc(C#Cc2ccc3cc(CCCO)oc(=O)c3c2)cc(OC)c1 | 45.9% (active) |
| CCCCNc1c(-c2cccc(Sc3ccc(OC)cc3)c2)nc2ccccn12 | 310% (active) |
| COc1ccc(NC(=O)N2CCCC2C(=O)NCc2ccccc2Cl)cc1 (centres undefined) | -2.16% |
| Cc1ccc2c(c1)N(C(=O)CCC(=O)NCc1cccnc1)CCO2 | -1.04% |
| Cc1onc(-c2ccccc2)c1C(=O)NNC(=S)NC(=O)c1ccc(F)cc1 | 45.5% (active) |
| CCC(=O)Nc1nc(C)c(C(=O)Nc2cccc(Cl)c2)s1 | 68.4% (active) |
| COc1ccc(C(=O)NC(=S)NNC(=O)c2c(-c3ccccc3)noc2C)cc1 | 42.1% (active) |
| CCCc1nnc(NC(=O)CCC(=O)NC2CC2)s1 | 0.339% |
| CN(C)CC(O)COc1ccc(C(C)(C)c2ccc(OCC(O)CN(C)C)cc2)cc1 (centres undefined) | 26.9% (active) |
| O=C(NCCN1CCOCC1)c1cc(Sc2cccc(Cl)c2)nc2ccccc12 | 1.79% |
| CN(c1ccc(C(=O)NCCC2=CCCCC2)cc1)S(C)(=O)=O | -0.452% |
| CCOc1cc(/C=C(/C#N)c2ccc(Cl)cc2)cc(Cl)c1OCC(=O)O | -0.745% |
| CCN(CC)C(=O)C1CCC(C)(C(=O)O)C1(C)C (centres undefined) | 1.46% |
| CC1(C)C=Cc2c(ccc3c2OC[C@@H](c2ccc(O)cc2O)C3)O1 | 232% (active) |
| CCCCOC(=O)c1ccc(N2C(=O)CC(N3CCN(C/C=C/c4ccccc4)CC3)C2=O)cc1 (centres undefined) | 0.282% |
| CCOC(=O)c1cnc(Nc2nc3ccccc3o2)nc1CSC(=S)N1CCCCC1 | -0.518% |
| O=C(NC(=S)Nc1cccc(-c2ccc(CO)o2)c1)c1cccs1 | 5.49% |
| COC(=O)C1=NNC2(c3ccc(C)cc3)C(=O)N(c3cccc(C)c3C)C(=O)C12 (centres undefined) | -0.596% |
| C/C(=N\NC(=O)c1ccc(NS(=O)(=O)c2cccs2)cc1)c1ccc2ccccc2c1 | -0.368% |

| SMILES | growth rescue |
| --- | --- |
| Cc1cccc(NC(=O)c2ccc(S(=O)(=O)N(C)c3ccccc3)cc2)n1 | -1.12% |
| COc1ccc(C(=O)CN2C(=O)NC(C)(c3ccc(C)cc3)C2=O)cc1OC (centres undefined) | 0.439% |
| CCCCn1c(SCC(=O)N2CCOCC2)nc2c1c(=O)n(C)c(=O)n2C | -0.611% |
| COc1ccc(-c2cc(=O)oc3cc(OC(C)C(=O)Nc4ccc(CN5CCOCC5)cc4)ccc23)cc1 (centres undefined) | 0.401% |
| COc1ccc2sc(-c3ccc(S(C)(=O)=O)cc3)c(C#Cc3cncn3C)c2c1 | -1.56% |
| Clc1ccccc1-c1cc(COc2ccc3ccccc3c2)no1 | -0.819% |
| N#Cc1ccc(C(=O)OCC(=O)NC(=O)NC2CCCCC2)cc1 | 0.27% |
| CC(C)(C)c1ccc(OC2=CS(=O)(=O)c3ccccc32)cc1 | 6.99% |
| CSCCC(NC(=O)COc1ccccc1)C(=O)N1CCN(c2cccc(C(F)(F)F)c2)CC1 (centres undefined) | 197% (active) |
| O=C(NN1C(=O)C2CCCCC2C1=O)c1ccco1 (centres undefined) | -1.05% |
| CCOc1ccc(NS(=O)(=O)c2ccc(C)c(C(N)=O)c2)cc1 | -1.27% |
| CCn1c(/C=C/Nc2ccccc2)[n+](CC)c2ccc(C(=O)OCC(F)(F)F)cc21 | -1.14% |
| O=C(OCC(=O)c1c[nH]c2ccccc12)c1cccc(O)c1 | -0.5% |
| Cc1ccc(-c2nc(CSCC(=O)NC3CCN(Cc4ccccc4)CC3)c(C)o2)cc1 | 0.251% |
| CN(Cc1ccc(F)cc1)C(=O)CN1C(=O)c2ccccc2S1(=O)=O | -1.04% |
| O=c1c2ccccc2ccc2ccc(P(=O)(O)O)cc12 | -0.021% |
| CN(C)Cc1c(O)ccc2c(=O)c(-c3ccccc3Cl)coc12 | -1.86% |
| COc1ccc(-c2cc(C(=O)NCCCN3CCOCC3)no2)cc1 | 0.263% |
| CSCCC(NC(=O)COc1ccccc1)C(=O)OCCOc1ccc(Br)cc1 (centres undefined) | -0.924% |
| CCC(CC)NC(=O)/C=C/c1cccc([N+](=O)[O-])c1 | -2.62% |
| COc1ccc(-n2cnc3cc(C(=O)NC4CCCC4)ccc32)cc1 | 3.16% |
| Cc1onc(-c2c(Cl)cccc2Cl)c1C(=O)NNC(=O)c1c(-c2c(Cl)cccc2Cl)noc1C | -0.106% |
| CC1CCCC(NC(=O)c2cc(S(=O)(=O)N3CCCCC3)ccc2Cl)C1C (centres undefined) | 2.29% |
| Cc1nn(Cc2ccc(Cl)cc2)c(Cl)c1/C=N/NC(=O)CNc1ccccc1F | -0.219% |

| SMILES | growth rescue |
| --- | --- |
| CCOc1ccc(C(CC(=O)O)NC(=O)Cc2ccccc2)cc1OC (centres undefined) | -0.249% |
| O=S(=O)(NCc1ccccc1)c1ccc(S(=O)(=O)N2CCCC2)cc1 | 0.759% |
| CCOc1ccc(S(=O)(=O)n2ccnc2)c2ccccc12 | -0.0665% |
| CN(C)CCOC(=O)C(c1ccccc1)C1(O)CCCC1 (centres undefined) | 0.536% |
| CCCc1ccc(OCC(=O)NNC(=S)NC(=O)c2ccco2)cc1 | 58% (active) |
| Cn1c(=O)n(C)c2cc(CNc3ccc(N4CCOCC4)c(C(=O)O)c3)ccc21 | -0.489% |
| COc1cc(C)cc(CN2CCC(Cc3ccccc3)CC2)c1O | 0.509% |
| Cn1c(C(=O)N2CCCC(C(=O)NCc3ccccc3)C2)cc2sccc21 (centres undefined) | 0.412% |
| COC(=O)Cc1cc(=O)n(-c2nc3ccccc3s2)[nH]1 | 103% (active) |
| COc1cccc(NC(=S)N(Cc2ccc(C)cc2)Cc2ccccn2)c1 | 1.55% |
| O=C(Cn1nnc(-c2ccccc2)n1)N/N=C/c1ccc(-c2ccc(Cl)cc2)o1 | -1.63% |
| CCN(CC(=O)Nc1c(F)cccc1F)C(=O)CN1c2cccc3cccc(c23)S1(=O)=O | 0.416% |
| Cc1ccc(-c2nn(-c3ccccc3)cc2C(=O)NC2CCC(O)CC2)cc1 (centres undefined) | -0.972% |
| Cc1c(NC(=O)CSc2cccc3cccnc23)c(=O)n(-c2ccccc2)n1C | 5.35% |
| CCc1ccc(NC(=O)N[C@H](C(=O)O)C(C)CC)cc1 (some centres undefined) | -0.138% |
| C#CCOCCOCCOCCNc1nc(N2CCN(C(=O)[C@H](CCCN=C(N)N)n3cc(C(N)[C@@H](C)CC)nn3)CC2)nc(N2CCN(C(=O)[C@H](CO)n3cc([C@@H](N)C(C)C)nn3)CC2)n1 (some centres undefined) | -0.354% |
| CCOC(=O)c1ccccc1NC(=O)COC(=O)CCC(=O)N1CCOCC1 | -0.942% |
| COc1ccc(NC(=O)COC(=O)c2ccncc2)c(OC)c1 | -0.471% |
| COc1cccc(-n2c(=S)sc3c(=O)n(-c4ccccc4C)c(SCC(=O)O)nc32)c1 | -1.96% |
| Cc1cccc(NC(=O)c2cccc(C(=O)Nc3cccc(C)c3C)n2)c1C | -0.654% |
| CC(=O)c1cc(NC(=O)c2ccccc2)c(=O)oc1/C=C/N(C)C | 1.15% |
| COc1cc(C(=O)OCC(=O)NC23CC4CC(CC(C4)C2)C3)cc(OC)c1OC | 0.746% |
